Bioassay records (PubChem)
GLD-1 RNA inh – GLD-1-TGE RNA interaction inhibition (C. elegans). Q17339. purified GLD-1 + fluorescein TGE RNA, fluorescence polarization. inhibition, % at 5.96 µM. 320,000 compounds, 0.44% hits. AID 2280;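 active = percent inhibition above a per-plate cutoff, the plate mean of test compounds plus 3 SD, cut at about 30% in these data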;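 also: 0% = DMSO wells with GLD-1 and probe and 100% = wells lacking GLD-1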
BCLXL inh – blocks human Bcl-xL binding to Bim BH3 peptide; AID 2129; GST-Bcl-xL / FITC-Bim BH3 peptide fluorescence polarization; inhibition, % at 10.9 µM; 320,000 compounds, 0.7% hits;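 active = inhibition above the mean of all tested compounds plus 3 SD, cutoff set per campaign, cut at about 30% in these data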;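 also: 0% = DMSO wells and 100% = unlabeled Bim-BH3 peptide competitor; inhibitors lower millipolarization by displacing the labeled peptide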
Target sequence (Q07817 whole entry, looked up): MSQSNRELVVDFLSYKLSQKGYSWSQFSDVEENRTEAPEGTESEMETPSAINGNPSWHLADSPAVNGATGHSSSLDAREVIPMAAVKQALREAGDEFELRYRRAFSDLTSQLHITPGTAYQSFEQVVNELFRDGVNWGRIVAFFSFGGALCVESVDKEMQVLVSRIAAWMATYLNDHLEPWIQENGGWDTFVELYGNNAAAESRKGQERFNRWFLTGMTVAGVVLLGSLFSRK
Mcl1 Bid PPI – disrupts binding of human Mcl-1 to Bid peptide | TR-FRET Mcl-1/Bid-Dy647 peptide binding, 1536-well | inhibition, % at 21.7 µM | 220,000 compounds, 0.97% hits;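 active = compounds that cut the binding signal by more than half at the single screening dose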;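 also: His-tagged Mcl-1 with europium anti-His antibody binding Bid BH3 peptide; 0% = Mcl-1 plus peptide wells and 100% = peptide-only wells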
Mcl1 Noxa PPI – disrupts binding of human Mcl-1 to Noxa peptide. TR-FRET Mcl-1/Noxa peptide binding, 2 h. inhibition, % at 21.7 µM. 220,000 compounds, 1.5% hits. AID 1022;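 active = compounds that cut the protein-peptide binding signal by more than 50% relative to plate controls in a single-dose test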;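 also: His-tagged Mcl-1 with rhodamine Noxa BH3 peptide and terbium anti-His antibody; 0% = Mcl-1 plus Noxa peptide wells and 100% = peptide-only wells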
MCL1 BIM primary – disrupts human MCL1 binding to BIM-BH3 peptide; Q07820; GST-MCL1 / FITC-Bim-BH3 fluorescence polarization; AID 2057; 320,000 compounds, 0.68% hits; inhibition, % at 10.9 µM;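 active = inhibition above the mean inhibition of all tested compounds plus 3 SD, set per campaign, cut at about 40% in these data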;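 also: 0% = DMSO wells and 100% = unlabeled Bim-BH3 peptide control; higher means more loss of mP so more displacement of Bim peptide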
Bim-Mcl-1 – disrupts Bim peptide binding to human Mcl-1 | AID 1009 | inhibition, % at 10 µM | 190,000 compounds, 0.1% hits | Q07820 | Bead-based flow cytometry, Bim peptide-Mcl-1 binding; in the data active = inhibition above about 40%;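 also: 0% = no compound tracer wells and 100% = peptide blocker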
* hit, by the source's call; x = not tested or not shown; + = active, no number. Hits are enriched below; roughly 2.3% of the tested compounds scored in any of these assays.

SMILES	GLD-1 RNA inh	BCLXL inh	Mcl1 Bid PPI	Mcl1 Noxa PPI	MCL1 BIM primary	Bim-Mcl-1
O=C(COc1ccccc1)NC1CCCc2ccccc21 (centres undefined)	1	1	-26	-2	5	-4
CN(C)c1ccc(Nc2nc(N)c([N+](=O)[O-])c(N3CCOCC3)n2)cc1	-1	10	-12	83*	22	1
CC(=O)c1cccc(S(=O)(=O)N2CCC(C(=O)Oc3ccc(-c4nnco4)cc3)CC2)c1	-2	x	x	x	x	x
O=C(COC(=O)CNC(=O)c1ccc(Cl)cc1Cl)Nc1cccc(S(=O)(=O)N2CCCC2)c1	-11	-2	x	x	-3	x
Cc1cc(C)cc(N(CC(=O)NC2CCC(C)CC2)S(=O)(=O)c2c(C)noc2C)c1 (centres undefined)	5	-2	89*	13	6	-6
O=C(Cc1ccccc1)N/N=C/c1cccn1-c1ccc([N+](=O)[O-])cc1	1	1	-33	7	16	12
O=C(N/C(=C/c1ccc(Br)cc1)C(=O)N1CCOCC1)c1ccco1	5	3	x	x	4	x
CCOc1ccc(OCC)c(NC(=O)CN2CCN(c3cc(C)ccc3C)CC2)c1	4	-1	51*	8	7	-3
CCN(CC)CCCNC(=O)C1CCN(C(=O)c2oc3cc4sc(N(C)C)nc4cc3c2C)CC1	-6	7	x	x	3	x
Cc1onc(-c2c(Cl)cccc2Cl)c1C(N)=O	5	5	-8	-3	13	0
Cc1cccc(CSc2nc3c(c(-c4cccs4)c2C#N)CN(C)CC3)c1	-1	33*	-9	13	28	0
O=[N+]([O-])c1ccc(O)c(N=Cc2sc3ccccc3c2O)c1	-15	-4	-85	53*	-12	-2
Cc1ccc(C(=O)NNC2=Nc3cccc4cccc2c34)cc1	6	0	20	67*	0	-5
Cc1ccc(SC[C@H](Cc2ccccc2)N2CC[C@@H](NC(=O)OCc3ccccc3)CCC2=O)cc1	4	1	x	x	-3	x
Cc1cc(NC(=O)COC(=O)C2=COCCO2)c([N+](=O)[O-])cc1C	2	42*	-20	18	3	-6
C(=C\c1nnc2c3ccccc3ncn12)/c1ccccc1	0	1	-8	-35	5	-2
CC(C)(C)CN1C(=O)C(=O)NC[C@@H]1CCCCN	-3	3	x	x	2	x
O=C1NC(CCc2ccccc2)C(=O)N1Cc1ccccc1Cl (centres undefined)	-2	1	95*	-5	-5	17
Cc1ccc(C)c(NS(=O)(=O)c2ccc(OCC(=O)N3CCCC3)cc2)c1	-1	-2	-28	9	2	-4
Cn1ccnc1C(O)c1ccccc1 (centres undefined)	-3	4	-9	-3	-3	0
CC1(C)CC(=O)C(C=Nc2cccnc2)=C(O)C1	7	8	-15	-3	4	-3
COc1ccc(C2C=C(c3cccs3)Nc3nc(CCCO)nn32)cc1 (centres undefined)	144*	176*	-108	-12	+	-2
COc1ccc(/C=N/NC(=O)Nc2cccc3nsnc23)cc1	-11	-2	53*	2	-8	-2
O=C(N/N=C/c1ccncc1)c1cccc(NC(=O)c2ccccc2Cl)c1	-1	2	-13	18	10	42*
C=CCn1c(SCC(=O)Nc2sccc2C(N)=O)nc2ccccc2c1=O	-2	1	2	7	-5	-2
SMILES	GLD-1 RNA inh	BCLXL inh	Mcl1 Bid PPI	Mcl1 Noxa PPI	MCL1 BIM primary	Bim-Mcl-1
CCNC(=O)C1CCCN1S(=O)(=O)c1ccc2ccccc2c1 (centres undefined)	5	3	x	x	-2	x
Cn1cccc1C(=O)NC(=O)COC(=O)CCNS(=O)(=O)c1cccc(C(F)(F)F)c1	8	2	x	x	0	x
CCOc1ccc(CNCCN2CCCC2)cc1	4	3	x	x	17	x
CCCCn1c(=O)[nH]c(=O)c2c1nc(-c1ccc3ccccc3c1)n2CC	-5	8	-14	9	2	8
O=c1/c(=C/c2ccc(O)c([N+](=O)[O-])c2)sc2nc3ccccc3n12	x	x	28	80*	x	-2
C=CCn1c(N2CCCCCC2)nc2c1c(=O)n(C)c(=O)n2C	8	5	41	98*	6	0
CSc1sc(C(=O)NNC(C)=O)c2c1C=CCC2	-1	6	-24	3	7	x
